Test results published in the supplement of paper PMC9694430.

Each compound was assayed on LOC_OS06G16330-cb003 (assay: thermal shift delta Tm vs DMSO control; higher = stronger stabilization (binding)). Settings: 12.5 µM; protein concentration 2 µM.
Procedure, shortened: (§1)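 Rice kinase domain constructs, made in E. coli and purified, were placed in 96-well plates at 2 μM in 19.5 μl of 100 mM potassium phosphate pH 7.5, 150 mM NaCl, 10% glycerol and 5 × SYPRO Orange, with compound in DMSO. A temperature ramp from 25°C to 95°C at 0.05°C/s was used for differential scanning fluorimetry. The melting temperature shift is a triplicate mean compared with DMSO-only protein, derived from Boltzmann fits.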
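Also: purified Escherichia coli-expressed rice kinase domain construct.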

Chain of LOC_OS06G16330-cb003 (as listed by the source): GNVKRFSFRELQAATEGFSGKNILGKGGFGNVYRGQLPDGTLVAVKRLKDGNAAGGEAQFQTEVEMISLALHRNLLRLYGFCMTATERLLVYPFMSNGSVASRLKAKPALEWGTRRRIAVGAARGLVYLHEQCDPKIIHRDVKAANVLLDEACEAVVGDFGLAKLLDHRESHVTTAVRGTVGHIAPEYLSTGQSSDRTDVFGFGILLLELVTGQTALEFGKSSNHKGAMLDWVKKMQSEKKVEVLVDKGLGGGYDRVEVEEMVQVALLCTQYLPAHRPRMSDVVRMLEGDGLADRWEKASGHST

SMILES	thermal shift delta Tm [°C]
COc1cc(Nc2ncc(F)c(Nc3ccc4c(n3)NC(=O)C(C)(C)O4)n2)cc(OC)c1OC [R406 (free base)]	14.8
Cc1ccc(S(=O)(=O)/C=C/C#N)cc1	-0.31
O=c1c(O)c(-c2ccc(O)c(O)c2)oc2cc(O)cc(O)c12 [Quercetin]	5.31
C[C@H]1CNC(=O)c2cnn3ccc(nc23)N[C@H](C)c2cc(F)ccc2O1	9.31
C[C@@H](Nc1cc(F)cc(F)c1)c1cc(C(=O)N(C)C)cc2c(=O)cc(N3CCOCC3)oc12	-0.67
Nc1cccc(-c2cc3c(Oc4cccc(O)c4)ncnc3[nH]2)c1	4.75
CC[C@H](CO)Nc1nc(NCc2ccccc2)c2ncn(C(C)C)c2n1 [Roscovitine (Seliciclib,CYC202)]	0.01
CCn1c(=O)c(-c2ccc(Cl)cc2Cl)cc2cnc(Nc3ccc(N4CCNCC4)c(F)c3)nc21	6.75
Cc1c[nH]c2nc(Nc3ccc(N4CCN(C)CC4)c(F)c3)nc(-c3cccc(CC#N)c3)c12	17.6
N#C/C(=C(/N)Sc1ccc(N)cc1)c1ccccc1C(F)(F)F	-0.1
FC(F)(F)c1ccc(CNc2ccc(Cc3c[nH]c4ncc(Cl)cc34)cn2)cn1 [Pexidartinib (PLX3397)]	8.9
COc1cc(N2CCC(N(C)C)CC2)ccc1Nc1ncc(Cl)c(Nc2ccccc2P(C)(C)=O)n1	8.95
CCN(CC)CCNC(=O)c1c(C)[nH]c(/C=C2\C(=O)Nc3ccc(F)cc32)c1C [Sunitinib Malate]	7.74
CCC(=O)Nc1cccc(Oc2nc(Nc3ccc(N4CCN(C)CC4)cc3OC)ncc2Cl)c1	0.62
Cn1c(Nc2ccc(C(F)(F)F)cc2)nc2cc(Oc3ccnc(-c4ncc(C(F)(F)F)[nH]4)c3)ccc21	1.24
CCOc1cc(N2CCC(O)CC2)ccc1Nc1ncc2c(n1)N(C)c1ccccc1C(=O)N2C	0.05
O=C(O)c1ccc(Nc2ncc3c(n2)-c2ccc(Cl)cc2C(c2c(F)cccc2F)=NC3)cc1	-0.12
C[C@@H]1CN(C(=O)c2ccc(NC(=O)c3cc(O[C@H](C)c4c(Cl)ccc(F)c4Cl)c(N)nn3)cc2)C[C@H](C)N1 [Ensartinib (X-396)]	13.8
COc1ccc(F)c(F)c1C(=O)c1cnc(NC2CCN(S(C)(=O)=O)CC2)nc1N	1.56
N#Cc1cnc(Nc2cc(NC[C@H]3CNCCO3)c(C(F)(F)F)cn2)cn1	2.23
O=c1nc(N2CCOCC2)oc2c(-c3cccc4c3sc3ccccc34)cccc12	-1.74
Cc1nc(Nc2ncc(C(=O)Nc3c(C)cccc3Cl)s2)cc(N2CCN(CCO)CC2)n1 [Dasatinib]	1.61
Cc1cc(Nc2cc(N3CCN(C)CC3)nc(/C=C/c3ccccc3)n2)n[nH]1 [ENMD-2076 L-(+)-Tartaric acid]	5.83

The compounds below were run on T1, LOC_OS06G22820-cb001 in the same assay as above. Settings: 12.5 µM; protein concentration 2 µM.
T1 sequence (whole entry): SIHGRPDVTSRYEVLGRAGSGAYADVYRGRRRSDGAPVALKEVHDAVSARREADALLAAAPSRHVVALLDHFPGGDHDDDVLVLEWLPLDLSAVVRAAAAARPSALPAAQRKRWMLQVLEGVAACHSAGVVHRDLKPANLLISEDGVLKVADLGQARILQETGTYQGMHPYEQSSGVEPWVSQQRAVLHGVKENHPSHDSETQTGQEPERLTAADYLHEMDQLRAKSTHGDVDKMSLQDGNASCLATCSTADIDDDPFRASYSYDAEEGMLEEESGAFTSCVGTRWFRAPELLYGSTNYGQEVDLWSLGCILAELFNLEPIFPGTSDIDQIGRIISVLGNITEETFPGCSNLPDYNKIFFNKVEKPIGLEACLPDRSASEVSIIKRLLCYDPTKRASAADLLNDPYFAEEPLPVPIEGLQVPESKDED
Procedure, shortened: as §1

SMILES	thermal shift delta Tm [°C]
CN1CCN(c2cccc(Nc3nc4c(-c5ccc(S(C)(=O)=O)cc5)cccn4n3)c2)CC1	0.43
C[C@@H](NC(=O)c1ncnc(N)c1Cl)c1ncc(C(=O)Nc2cc(C(F)(F)F)c(Cl)cn2)s1	0.53
N#CC(=C(/N)Sc1ccccc1N)/C(C#N)=C(\N)Sc1ccccc1N	1.19
Cc1cc(Nc2cc(N3CCN(C)CC3)nc(/C=C/c3ccccc3)n2)n[nH]1	0.17
OCCn1cc(-c2ccc3c(c2)CC/C3=N\O)c(-c2ccncc2)n1	0.85
COc1cc2c(c(OC)c1OC)-c1c(cc3c(c1OC)OCO3)CC(C)C(C)C2 (stereo not given) [Schisandrin B (Sch B)]	0.43
COc1cc(N2CCN(C)CC2)ccc1Nc1nccc(-c2cn(C)c3cnccc23)n1	0.11
CN(c1ccccc1CNc1nc(Nc2ccc3c(c2)CC(=O)N3)ncc1C(F)(F)F)S(C)(=O)=O	-0.04
CNC(=O)c1ccc(Nc2ncc(C(F)(F)F)c(NCc3nccnc3N(C)S(C)(=O)=O)n2)cc1	0.27
O=C(O)c1ccc2c3c1cccc3c(=O)n1c3ccccc3nc21	0.29
Cc1nc(Nc2n[nH]c3c2CN(C(=O)N[C@H](CN(C)C)c2ccccc2)C3(C)C)c2sccc2n1	2
C[C@H]1[C@H](C)CC[C@]2(C(=O)O)CC[C@]3(C)C(=CC[C@@H]4[C@@]5(C)C[C@@H](O)[C@H](O)[C@@](C)(CO)[C@@H]5CC[C@]43C)[C@H]12 [Asiatic Acid]	0.71
COc1ccc(-c2cc3nccn3c(Nc3ncccc3C(N)=O)n2)cc1OC	0.82
O=C(NCc1ccccc1)c1csc(Nc2ccncn2)n1 [Thiazovivin]	0.56
COc1cc(Nc2ncc(F)c(Nc3ccc4c(n3)NC(=O)C(C)(C)O4)n2)cc(OC)c1OC [R406 (free base)]	0.44
Cc1ccc(S(=O)(=O)/C=C/C#N)cc1	0.01
O=c1c(O)c(-c2ccc(O)c(O)c2)oc2cc(O)cc(O)c12 [Quercetin]	1.15
C[C@H]1CNC(=O)c2cnn3ccc(nc23)N[C@H](C)c2cc(F)ccc2O1	-0.23
C[C@@H](Nc1cc(F)cc(F)c1)c1cc(C(=O)N(C)C)cc2c(=O)cc(N3CCOCC3)oc12	0.43

SMILES	thermal shift delta Tm [°C]
Nc1cccc(-c2cc3c(Oc4cccc(O)c4)ncnc3[nH]2)c1	0.88
CC[C@H](CO)Nc1nc(NCc2ccccc2)c2ncn(C(C)C)c2n1 [Roscovitine (Seliciclib,CYC202)]	0.63
CCn1c(=O)c(-c2ccc(Cl)cc2Cl)cc2cnc(Nc3ccc(N4CCNCC4)c(F)c3)nc21	0.87
Cc1c[nH]c2nc(Nc3ccc(N4CCN(C)CC4)c(F)c3)nc(-c3cccc(CC#N)c3)c12	-0.11
N#C/C(=C(/N)Sc1ccc(N)cc1)c1ccccc1C(F)(F)F	0.8
FC(F)(F)c1ccc(CNc2ccc(Cc3c[nH]c4ncc(Cl)cc34)cn2)cn1 [Pexidartinib (PLX3397)]	0.41
COc1cc(N2CCC(N(C)C)CC2)ccc1Nc1ncc(Cl)c(Nc2ccccc2P(C)(C)=O)n1	0.49
CCN(CC)CCNC(=O)c1c(C)[nH]c(/C=C2\C(=O)Nc3ccc(F)cc32)c1C [Sunitinib Malate]	0.19
CCC(=O)Nc1cccc(Oc2nc(Nc3ccc(N4CCN(C)CC4)cc3OC)ncc2Cl)c1	0.4
Cn1c(Nc2ccc(C(F)(F)F)cc2)nc2cc(Oc3ccnc(-c4ncc(C(F)(F)F)[nH]4)c3)ccc21	2.74
CCOc1cc(N2CCC(O)CC2)ccc1Nc1ncc2c(n1)N(C)c1ccccc1C(=O)N2C	0.49
O=C(O)c1ccc(Nc2ncc3c(n2)-c2ccc(Cl)cc2C(c2c(F)cccc2F)=NC3)cc1	0.97
C[C@@H]1CN(C(=O)c2ccc(NC(=O)c3cc(O[C@H](C)c4c(Cl)ccc(F)c4Cl)c(N)nn3)cc2)C[C@H](C)N1 [Ensartinib (X-396)]	0.22
COc1ccc(F)c(F)c1C(=O)c1cnc(NC2CCN(S(C)(=O)=O)CC2)nc1N	0.23
N#Cc1cnc(Nc2cc(NC[C@H]3CNCCO3)c(C(F)(F)F)cn2)cn1	0.3
O=c1nc(N2CCOCC2)oc2c(-c3cccc4c3sc3ccccc34)cccc12	0.33
Cc1nc(Nc2ncc(C(=O)Nc3c(C)cccc3Cl)s2)cc(N2CCN(CCO)CC2)n1 [Dasatinib]	0.79
Cc1cc(Nc2cc(N3CCN(C)CC3)nc(/C=C/c3ccccc3)n2)n[nH]1 [ENMD-2076 L-(+)-Tartaric acid]	0.62
